IL-1B inflam inh = qHTS for Inhibitors of Inflammasome Signaling: IL-1-beta AlphaLISA Primary Screen; THP-1 LPS/ATP IL-1B secretion, AlphaLISA, 16 h; stronger effect = lower value; activity change, % at 57.5 µM; 360,000 tested, 4.7% active; in the data active = activity change below about -50%; inconclusive = mostly about -30% to -49%
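Secreted IL-1B measured by AlphaLISA bead assay after 16 h compound exposure of THP-1 cells; compounds (final up to 57.5 uM) added 1 h before LPS (250 ng/mL) and ATP (1.25 mM) stimulation; lower signal means less secretion.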
D3 ag = qHTS of D3 Dopamine Receptor Agonist: qHTS | max activation, % | AID 652048, 2013 | D(3) dopamine receptor (Homo sapiens), P35462 | 410,000 tested, 0.58% active | D3R DiscoveRx beta-arrestin cells, luminescence, 90 min; in the data active = max activation above about 30%
Target sequence (P35462 whole entry, looked up): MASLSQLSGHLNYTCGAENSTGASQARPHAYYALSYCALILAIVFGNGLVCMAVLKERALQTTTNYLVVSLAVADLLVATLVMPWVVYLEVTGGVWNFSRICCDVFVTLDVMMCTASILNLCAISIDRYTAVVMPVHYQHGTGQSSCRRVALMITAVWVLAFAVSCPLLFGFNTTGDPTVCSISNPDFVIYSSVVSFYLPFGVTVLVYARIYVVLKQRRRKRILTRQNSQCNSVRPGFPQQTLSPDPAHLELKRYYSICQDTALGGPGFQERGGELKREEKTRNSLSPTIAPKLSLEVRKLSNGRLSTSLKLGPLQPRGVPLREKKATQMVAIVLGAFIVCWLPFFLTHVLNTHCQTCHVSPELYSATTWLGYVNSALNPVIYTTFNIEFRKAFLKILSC
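Agonist-mode cell screen: cells plated at 1500/well and incubated overnight at 37 °C, then exposed to library compounds for 90 min at 37 °C. Detection reagent was added for 30–60 min at room temperature, and luminescence was read.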
ATXN viability = Viability Counterscreen for Primary qHTS for Inhibitors of ATXN expression | AID 651635, 2014 | Potency, µM (top dose mostly 56.7 µM), usual class: cytotoxic | 400,000 tested, 0.49% active | S2 cells (HEK-293 line with an ATXN2-luciferase reporter) viability, CellTiter-Fluor protease fluorescence, 24 h; note: nearly all actives have a fitted effect of over 40% in size
a7 integrin act = qHTS for Activators of Integrin-Mediated Alleviation for Muscular Dystrophy | alpha7betagal myoblasts, beta-gal FDG fluorescence, 48 h | Potency, µM (highest dose often 38.3 µM), actives largely listed as activators | 350,000 tested, 0.064% active; note: nearly all actives have a fitted effect of over 60% in size
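alpha7betagal+/- myoblasts (passage 13, 250/well) treated 48 h at 37C with compounds at 1:260 dilution of DMSO stock. Lysed, then beta-galactosidase activity read as FDG fluorescence (ex 480/em 540) after 30 min, with pre-read for autofluorescence.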
D3 antag = qHTS of D3 Dopamine Receptor Antagonist: qHTS | D3R cells, DiscoveRx beta-arrestin luminescence, antagonist mode; stronger effect = lower value | max response, negative = inhibition, % | 360,000 tested, 2.5% active | AID 652054, 2013; in the data active = max response below about -50%; inconclusive = no clear call, values can overlap the other calls
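Cells expressing the human receptor were seeded at 1500 cells/well, incubated overnight at 37 degrees C in 5% CO2, then exposed to library compounds with dopamine controls for 90 minutes at 37 degrees C before luminescent detection.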
ATXN2 expr inh = Primary qHTS for Inhibitors of ATXN expression. AID 1745845, 2022. 360,000 tested, 0.72% active. Potency, µM (top dose mostly 57 µM), usual class: inhibitors. HEK-293 ATXN2-luciferase reporter, luminescence, 24 h; note: nearly all actives have a fitted effect of over 55% in size
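ATXN2-luciferase reporter cells (luciferase flanked by upstream and downstream ATXN2 gene portions) were treated 24 h at 37 °C with compounds at up to 57 uM. SteadyGlo luminescence gave expression; GF-AFC fluorescence gave viability.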
Of the large screens only hits and unclear results are named; the others gave an inactive call. Rows were chosen to be rich in hits. Some 7% of all compounds tested hit in one or more screens of this group. Unless noted, calls come from the whole dose curve; as a rule, active = well fitted curve in the direction sought with a large enough effect; inconclusive = small, poorly fitted or top-dose-only effect, or another doubt; inactive = no such curve, though single readings can be large; an effect the other way counts as inactive or inconclusive.

O=C(CNC(=O)C1COc2ccccc2O1)N/N=C/c1ccc(O)cc1O (stereo not given)	ATXN2 expr inh 13µM
Cc1ccccc1NS(=O)(=O)c1ccc(C(=O)NCC(c2ccccc2)N(C)C)cc1 (stereo not given)	D3 antag inconclusive
COc1ccc(C2CC(=O)Oc3c(C(CCN4CCCC(C)C4)c4ccc(N(C)C)cc4)c(OC)cc(OC)c32)cc1 (stereo not given)	ATXN viability 8.91µM
CCN(CC)C(=O)Nc1ccc(C(=O)OC)cc1	D3 antag -69.0
CCc1nn2c(=O)cc(COc3ccc(/C=C(\C#N)C(=O)Nc4ccc(F)cc4)cc3OC)nc2s1	none (no result: IL-1B inflam inh, a7 integrin act, D3 antag)
COC(=O)c1ccc(COC(=O)C2CC(O)CN2S(=O)(=O)c2ccc([N+](=O)[O-])cc2)cc1 (stereo not given)	none
COc1ccc(Nc2ccccc2N)cc1	IL-1B inflam inh -50
Cc1csc(SCC(=O)N(C)CC(=O)Nc2ccccc2Cl)n1	none
Cn1nnnc1NCc1cccc(Cl)c1	none
CCOC(=O)C1=C(C)NC(C)=C(C(=O)OCC)C1c1ccccc1/C=C/C(=O)OC(C)(C)C	ATXN viability inconclusive, ATXN2 expr inh 35.5µM (no result: IL-1B inflam inh, a7 integrin act, D3 antag)
CS(=O)(=O)Nc1cccc(C(=O)OCCCOc2ccc(F)cc2)c1	D3 ag 73.6
CCOc1ccc2nc(NCCCO)[nH]c2c1	IL-1B inflam inh -72
Cc1cccc(C)c1NC(=O)C1C(c2ccc3c(c2)OCO3)=Nc2ccccc2N1C(=O)c1ccccc1 (stereo not given)	none (no result: ATXN viability, a7 integrin act, ATXN2 expr inh)
CN(CC(=O)Nc1ccccc1Br)CC(=O)NC(c1ccccc1)c1ccccc1	IL-1B inflam inh -50.7
CC(C)CCN(CC(=O)NCc1ccc(F)cc1)S(=O)(=O)c1ccccc1F	IL-1B inflam inh -80, a7 integrin act inconclusive
O=C1N[C@@H](c2ccccc2)COC(=O)[C@H](Cc2ccc(F)cc2)CC/C=C/C[C@@H]1CC(=O)N(CCO)Cc1ccccc1	ATXN viability 10µM, ATXN2 expr inh inconclusive
N#Cc1cc(Oc2cccc3cccnc23)c(-n2nnc3ccccc32)cc1C#N	IL-1B inflam inh -59.3, D3 antag inconclusive, ATXN2 expr inh inconclusive
Cn1c(SCC(N)=O)nc2c([nH]c3ccccc32)c1=O	none (no result: IL-1B inflam inh, ATXN viability, a7 integrin act, D3 antag, ATXN2 expr inh)
CCOC(=O)c1[nH]c2ccc(F)cc2c1NC(=O)CN1CCN(C/C=C/c2ccccc2)CC1	IL-1B inflam inh -79, D3 antag inconclusive, ATXN2 expr inh inconclusive (no result: ATXN viability)
Cc1cc(C)c(C)c(OCCCCN2CCCCC2)c1	D3 antag -55
COc1ccc(-c2cn[nH]c2-c2ccc(OCc3ccc([N+](=O)[O-])cc3)cc2O)cc1OC	IL-1B inflam inh inconclusive (no result: ATXN2 expr inh)
Cc1ccc(-c2csc(NC(=O)C[n+]3cc(-c4ccccc4)n4c3CCC4)n2)cc1	IL-1B inflam inh -87.4, ATXN viability inconclusive
O=c1c2c3c(sc2ncn1/N=C/c1ccc([N+](=O)[O-])o1)CCCC3	IL-1B inflam inh -89, ATXN viability inconclusive, ATXN2 expr inh inconclusive
CC(C)c1cc(C(=O)NNC(=S)NC2CCCCC2)cs1	D3 antag -53
CC(=O)NC(CC(=O)NNC(=O)COc1c(C)cccc1C)c1ccccc1 (stereo not given)	none
O=c1[nH]nc(SCCS(=O)(=O)c2ccc(F)cc2)n1-c1ccc2c(c1)OCCO2	IL-1B inflam inh -92, ATXN viability inconclusive
Cc1cccc(CN2C(=O)N/C(=C/c3cc(C)n(-c4cc(C)ccn4)c3C)C2=O)c1	IL-1B inflam inh -58.2
Cc1ccc(CNC(=O)c2ccccc2NC(=O)c2nsc3ccccc23)cc1	none (no result: IL-1B inflam inh, a7 integrin act, D3 antag)
CCn1c(/C=C/N(C)c2ccccc2)[n+](CC)c2ccc(Cl)cc21	IL-1B inflam inh -98, ATXN viability inconclusive, a7 integrin act inconclusive, ATXN2 expr inh inconclusive
O=C(NCCCN1CCOCC1)c1cc(-c2ccccc2)nc2ccccc12	none
C=CCN1C=C2C(=O)C(C)(OC(=O)c3ccc(OC)cc3)C(=O)C(c3ccco3)=C2C=C1CCCC (stereo not given)	a7 integrin act inconclusive
CCOc1cc(/C=C2\C(=O)N(CCc3ccc(OC)c(OC)c3)C(C)=C2C(=O)OC)ccc1O	IL-1B inflam inh inconclusive
COc1cccc(/C=C/C(=O)Nc2cccc(C(C)=O)c2)c1OC	none (no result: ATXN viability)
